Data as given in PubChem BioAssay.

Key:
[1] = biological target: Tumor necrosis factor receptor superfamily member 10B (Homo sapiens) (UniProt O14763); assay: caspase-8 TRAIL sensitization, hit retest, confirmation, cell-based, NB7+caspase-8, with/without TRAIL, luminescence panel (AID 651596); settings: NB7 neuroblastoma + caspase-8, TRAIL sensitization, luminescence viability, with TRAIL, mean of runs, at 10 µM, stronger effect = higher value
[2] = as above; settings: NB7 neuroblastoma + caspase-8, without TRAIL, luminescence viability, without TRAIL, mean of runs, at 10 µM

Tumor necrosis factor receptor superfamily member 10B (Homo sapiens), sequence (O14763 whole entry, looked up): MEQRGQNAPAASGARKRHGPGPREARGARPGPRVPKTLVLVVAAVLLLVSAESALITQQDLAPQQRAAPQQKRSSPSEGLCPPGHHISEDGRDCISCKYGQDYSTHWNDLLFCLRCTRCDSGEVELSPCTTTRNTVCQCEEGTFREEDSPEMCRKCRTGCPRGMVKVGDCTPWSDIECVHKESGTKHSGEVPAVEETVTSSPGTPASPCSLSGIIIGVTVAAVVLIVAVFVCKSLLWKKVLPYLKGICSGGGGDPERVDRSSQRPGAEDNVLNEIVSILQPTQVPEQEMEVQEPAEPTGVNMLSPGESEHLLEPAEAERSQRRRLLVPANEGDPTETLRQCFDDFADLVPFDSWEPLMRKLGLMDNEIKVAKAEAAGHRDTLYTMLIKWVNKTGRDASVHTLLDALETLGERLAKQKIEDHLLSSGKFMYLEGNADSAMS

## C#Cc1cc(N2CCN(C(=O)c3ccoc3)CC2)n2nc(-c3cccc(Cl)c3)cc2n1
[1]
  activity: 98.4%
[2]
  activity: 97.3%

## C=C1C(=O)C23CCC4C(C)(C(=O)OC)CCCC4(C)C2CCC1(O)C3 (stereo unspecified)
[1]
  activity: 95.6%
[2]
  activity: 98.7%

## CC(C)c1ccc(-n2c(-c3ccccc3)c[n+]3c2CCc2ccccc2-3)cc1
[1]
  activity: 77%
[2]
  activity: 75.5%

## COc1cccc(C(=O)Oc2c(CN3CCOCC3)cc(Cl)c3cccnc23)c1
[1]
  activity: 49%
[2]
  activity: 60.3%

## C/C(=N\NC(=O)c1ccncc1)c1cccc(NC(=O)c2ccc(C(C)(C)C)cc2)c1
[1]
  activity: 85.5%
[2]
  activity: 81.6%

## CC(=O)Nc1ccc(C=NNc2nnc(NN=Cc3ccc(NC(C)=O)cc3)c3ccccc23)cc1
[1]
  activity: 68.6%
[2]
  activity: 67.4%

## O=C(Nc1ccc(NC(=O)C2CCCCC2)cn1)c1ccco1
[1]
  activity: 76.2%
[2]
  activity: 80.6%

## CC(C)(C)c1ccc(-c2nnc(N)s2)cc1
[1]
  activity: 64.7%
[2]
  activity: 66.7%

## COc1ccc(-c2ccc(SC)nn2)cc1
[1]
  activity: 88.9%
[2]
  activity: 90.2%

## N/C(=N\OC(=O)c1ccc(Cl)cc1)c1ccc(Cl)cc1
[1]
  activity: 92.4%
[2]
  activity: 76.8%

## O=C(Nc1ccc(-c2cn3ccsc3n2)cc1)C1CC1
[1]
  activity: 75.1%
[2]
  activity: 70.2%

## Cc1ccc(C2=Nc3ccccc3N=C(C(Cl)Cl)C2)cc1
[1]
  activity: 7.3%
[2]
  activity: 6.45%

## CCOc1cc(/C=N\NC(=O)c2ccc(NC(=O)C(C)(C)C)cc2)ccc1OC(=O)c1cccc(C)c1
[1]
  activity: 73.5%
[2]
  activity: 47.2%

## COc1ccc(-c2csc(NC(=O)C3CCN(c4ncnc5sc(C)c(C)c45)CC3)n2)cc1OC
[1]
  activity: 84.3%
[2]
  activity: 62.9%

## Cc1ccccc1CS(=O)(=O)c1ncc(Cl)c(C(=O)Nc2ccc(F)cc2)n1
[1]
  activity: 22.5%
[2]
  activity: 24.9%

## C/C(=N\NC(=O)c1ccccc1F)c1cccc(NC(=O)c2ccc(C)cc2)c1
[1]
  activity: 59.8%
[2]
  activity: 71.5%

## CN(C)CCCN(C(=O)c1ccc(S(=O)(=O)N(C)C2CCCCC2)cc1)c1nc2ccc(Br)cc2s1
[1]
  activity: 46.2%
[2]
  activity: 45%

## C=C1CC2(CC(c3ccccc3)OC(c3ccccc3)C2)OC1=O (stereo unspecified)
[1]
  activity: 47%
[2]
  activity: 73.1%

## CCCCN(CC)S(=O)(=O)c1ccc(C(=O)N=c2sc3cc(NC(C)=O)ccc3n2C)cc1
[1]
  activity: 20.9%
[2]
  activity: 53.8%

## CCN(c1ccccc1)S(=O)(=O)c1ccc(OC)c(NC(=O)c2cc(F)c(F)c(F)c2F)c1
[1]
  activity: 63.3%
[2]
  activity: 87.5%

## CS/C(Nc1cc(Cl)ccc1Cl)=C(/C#N)C(=O)c1ccco1
[1]
  activity: 60.1%
[2]
  activity: 65.6%

## COc1ccc(/C=C\c2nc(=O)c3ccccc3o2)cc1
[1]
  activity: 72%
[2]
  activity: 69.6%

## COc1cccc(C(=O)/C=C/Nc2cccc(O)c2)c1
[1]
  activity: 86%
[2]
  activity: 71.5%

## O=C(Nc1ccc2c(c1)OCCO2)c1ccc(Br)s1
[1]
  activity: 74.3%
[2]
  activity: 66.8%

## CCc1ccc2nc(N(CCCN(C)C)C(=O)c3ccc(S(=O)(=O)N4CCCc5ccccc54)cc3)sc2c1
[1]
  activity: 38.9%
[2]
  activity: 63.9%

## CN(C(=O)c1ccco1)c1nc2c(s1)CCCC2
[1]
  activity: 58.4%
[2]
  activity: 60.5%

## CCN1CCN(c2c(Cl)cccc2NC(=O)c2ccc([N+](=O)[O-])o2)CC1
[1]
  activity: 52.3%
[2]
  activity: 61.3%

## Fc1ccccc1-c1ccc(/C=N/Nc2nc3ccccc3[nH]2)o1
[1]
  activity: 82.7%
[2]
  activity: 79.2%

## Clc1ccc(-c2nc(-c3cnccn3)no2)cc1
[1]
  activity: 45.6%
[2]
  activity: 39.1%

## Cc1cc(N)n2nc(-c3ccccc3)cc2n1
[1]
  activity: 77.2%
[2]
  activity: 68.2%

## CCOc1ccccc1CNC(=O)C1CCN(c2nnc(C)c3c(C)n(-c4ccc(C)cc4)nc23)CC1
[1]
  activity: 48.9%
[2]
  activity: 63.5%

## CCCCCCCCCCCC1N=C(N)NC(CCCO)=C1C(=O)OC (stereo unspecified)
[1]
  activity: 16.3%
[2]
  activity: 18.3%

## CCCOc1ccc(-c2nnc(-c3ccco3)o2)cc1
[1]
  activity: 53.5%
[2]
  activity: 50.9%
